ChEMBL document CHEMBL3988442, “University of Dundee, Small-Polar-MMV Screening Library” (2021)
The whole screen tested about 48,000 compounds, of which about 13,000 (27%) showed an effect of 50% or more. The list shows a part of the results.

System: Wolbachia pipientis
Test: Anti-Wolbachia Cell-Based Screen
Type: functional
Parameters: scale not given: in the data most compounds retested in dose-response had high values
Conditions: 5 µM

| SMILES | Percent Effect [%] |
| --- | --- |
| O=C(O)C(F)(F)F.c1cc(CN2CCO[C@H]3[C@H](OCC4CCOCC4)CC[C@@H]32)co1 | 111.9 |
| CCc1cnc2c(c1NCc1cccc(OC)c1)c(=O)n(C)c(=O)n2C | -3.77 |
| Cc1ccc2c(n1)N(CCN(C)C)CCN(C(=O)c1cscn1)C2.O=C(O)C(F)(F)F.O=C(O)C(F)(F)F | 28.27 |
| O=C(NCCO)Nc1c(F)cc(F)cc1-c1ccccc1 | 122.6 |
| CCCC(C)(C)NC(=O)CCN1CCOC1=O | 8.427 |
| CC(C)(C)c1cc(C[C@H]2CNCC[C@H]2CC(=O)NCc2cccs2)no1 | 1.711 |
| COc1ccccc1-c1csc(-c2cccc(C(=O)O)c2)n1 | 1.276 |
| COc1cccc(CN2CC[C@H]3[C@@H](C2)[C@H](c2ccsc2)CN3C(C)=O)c1 | 146.6 |
| O=c1c(-c2ccnc(NC3CCCCC3)n2)cnc2sc(Cl)cn12 | 123.9 |
| CCOc1cccc2c1OCC(C(=O)NS(=O)(=O)c1cccs1)=C2 | 95.96 |
| Cc1cccc(CN2CCc3ncnc(-c4ccsc4)c3CC2)n1.O=C(O)C(F)(F)F | 18.15 |
| CC(c1cccc(S(N)(=O)=O)c1)N(C)CCCOc1ccccc1 (stereo not drawn) | 114.5 |
| COc1cc(F)c(C(=O)NCc2cc(C)on2)c(F)c1 | -19.16 |
| Cc1ccccc1-c1cc(C(=O)N2CCn3c(C)nnc3C2)[nH]n1 | -2.104 |
| Cc1ccc(CS(=O)(=O)CC(=O)NCc2ccccc2F)cc1 | -26.12 |
| Cc1ccn(-c2ccccc2NCc2cccnc2C)n1 | -1.379 |
| Cc1nc(C)n(CC2CCCN2c2ncnc3sccc23)n1 (stereo not drawn) | 103.4 |
| CCc1cnc(N2CC3(CCN(S(=O)(=O)C4CC4)C3)C2)nc1 | -6.098 |
| Cc1cnn(CCNCCCOc2ccc3c(c2)OCO3)c1 | 2.747 |
| COCC1c2nnn(CC3CC3)c2CCN1C(=O)C1CCOCC1 (stereo not drawn) | -9.696 |
| O=C(c1cccc(F)c1)N1C[C@@H](CN2CCCCC2)[C@@H](CO)C1 | 0.9976 |
| Cc1cc(CN(C)C(=O)C(c2cccnc2)N2CCOCC2)n[nH]1 (stereo not drawn) | -3.091 |
| Cc1nc(CN2C(=O)COC3(CCN(Cc4ccsc4)CC3)C2C)cs1.O=C(O)C(F)(F)F (stereo not drawn) | 114.5 |
| COc1nn(C)cc1C(=O)N1CCC(c2nnc(C3CC3)o2)CC1 | 8.567 |
| COc1cccc(OC)c1CN1CCC2(CC(Nc3ccncn3)C2)C1 (stereo not drawn) | 4.398 |
| COc1cccc(S(=O)(=O)CCNCCn2cccn2)c1 | 2.314 |
| Cc1c(C2CCOC(C)(C)C2)nc(N)c(C#N)c1-c1ccc(O)cc1 (stereo not drawn) | 105.2 |
| CCCN1CCCn2c(nc(CNC(=O)c3ccsc3)cc2=O)C1.O=C(O)C(F)(F)F | -11.31 |
